M1 antag – human M1 muscarinic receptor antagonists, primary screen, CHO-K1 cells, Fluo-8 calcium fluorescence, 1536-well; Muscarinic acetylcholine receptor M1 (Homo sapiens), P11229; inhibition, % at 3 µM; actives 1.3% (n = 360,000); CHO-K1 hM1, ACh EC80 antagonist;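 active means percent inhibition above its own plate's cutoff, namely the mean of that plate's compound wells plus 3 SD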;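 further: peak over basal fluorescence ratio during 140 s after agonist addition; 0% = ACh EC80 plus DMSO and 100% = DMSO alone without agonist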
Target sequence (P11229 whole entry, looked up): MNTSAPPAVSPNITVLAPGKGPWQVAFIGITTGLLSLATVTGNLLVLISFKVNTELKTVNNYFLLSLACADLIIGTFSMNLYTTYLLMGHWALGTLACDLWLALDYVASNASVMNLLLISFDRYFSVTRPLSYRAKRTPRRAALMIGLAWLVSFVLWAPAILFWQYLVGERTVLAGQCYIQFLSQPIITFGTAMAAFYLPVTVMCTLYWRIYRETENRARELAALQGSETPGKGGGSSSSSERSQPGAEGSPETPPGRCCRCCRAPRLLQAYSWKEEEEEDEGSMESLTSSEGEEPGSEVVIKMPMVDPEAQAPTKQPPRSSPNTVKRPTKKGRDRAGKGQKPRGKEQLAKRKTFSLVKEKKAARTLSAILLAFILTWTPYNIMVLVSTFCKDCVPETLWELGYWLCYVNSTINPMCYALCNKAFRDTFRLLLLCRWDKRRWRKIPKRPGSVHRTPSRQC
M1 PAM – human M1 muscarinic receptor positive allosteric modulators, primary screen, CHO-K1 cells, Fluo-8 calcium fluorescence, 1536-well; CHO-K1 hM1, ACh EC20; 0% = ACh EC20, 100% = maximal ACh; activation, % at 3 µM; actives 0.088% (n = 360,000); in the data active means activation above about 19%, passing the limit was not always enough
CHO-K1 Ca ag – counter-screen for M1 agonists: effect in parental CHO-K1 cells | Fluo-8 calcium fluorescence; scaled to maximal ATP response, vehicle zero | activation, % at 3 µM | actives 0.48% (n = 360,000) | AID 602248, 2012; in the data active means activation above about 15%;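 further: untransfected CHO-K1 host cells lacking M1 receptor as counterscreen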
M1 PAM parental – nonselective calcium activators in parental CHO-K1 cells, primary screen, counter-screen for M1 PAM project, cell-based, Fluo-8 calcium fluorescence, full deck, 1536-well; ATP EC20; 0% at ATP EC20, 100% at ATP max; activation, % at 3 µM; actives 0.02% (n = 360,000);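 active means activation above the run cutoff, the mean activation of all test compounds plus 3 SD, cut at about 40% in these data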;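 further: peak over basal fluorescence ratio in a 140 s read after ATP addition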
CHO-K1 Ca antag – M1 antagonist counterscreen hit in parental CHO-K1 cells | inhibition, % at 3 µM | AID 602250 | actives 0.6% (n = 360,000) | ATP-induced calcium, Fluo-8 fluorescence;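 active means inhibition above a per-plate cutoff, the plate's mean sample inhibition plus 3 SD, cut at about 24% in these data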;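 further: 0% = DMSO plus EC80 ATP and 100% = DMSO alone without ATP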
M1 ag – human M1 muscarinic receptor agonists, primary screen, Fluo-8 calcium fluorescence, CHO-K1 cells, HTS; activation, % at 3 µM; CHO-K1 hM1, agonist mode; 0% DMSO, 100% acetylcholine EC100; actives 0.33% (n = 360,000); Muscarinic acetylcholine receptor M1 (Homo sapiens), P11229;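 active means activation above the run's mean compound activation plus 3 SD, cut at about 16% in these data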;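 further: peak over basal fluorescence ratio within a 140 s kinetic read after compound addition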
The depositor's hits bear a star. Rows were chosen to be rich in hits. Some 2.3% of all compounds tested hit in one or more screens of this group.

SMILES | M1 antag | M1 PAM | CHO-K1 Ca ag | M1 PAM parental | CHO-K1 Ca antag | M1 ag
CN(c1ccccc1)S(=O)(=O)c1cccc(NC(=O)CN2CCCc3ccccc32)c1 | 14.9 | -3.1 | 15.3* | 9.6 | 7.6 | -3.3
Cc1sc2ncnc(N3CCCCC3)c2c1C | -6.8 | 6.2 | 2.4 | -5.8 | -36.9 | -1.0
Cc1cc(OCC(=O)NNC(=S)NC(=O)c2ccc(Br)o2)ccc1Cl | -3.0 | 1.2 | 0.3 | -8.5 | 12.4 | 12.4
COc1ccc(C(=O)CSc2nnc(CN3CCCCC3)n2-c2ccc(F)cc2)cc1 | -3.5 | 4.5 | 20.4* | 26.8 | -6.5 | 16.5*
O=C(Nc1ccccc1N1CCOCC1)c1ccccc1NS(=O)(=O)c1ccc(F)cc1 | 8.3 | -4.6 | 2.4 | 11.4 | 2.6 | -0.5
COc1ccc(OCC(=O)OCC(=O)c2ccc(OC)c(F)c2)cc1 | -14.6 | 10.9 | 1.3 | 17.9 | -3.1 | -2.5
CCNC(=O)Nc1cc(S(=O)(=O)Nc2ccc(OC)cc2)ccc1N1CCOCC1 | 26.0 | -10.6 | 14.1 | -18.3 | 27.8* | 6.2
CCCCCCS(=O)[C@H]1CS(=O)(=O)C[C@@H]1S(=O)CCCCCC (stereo partly specified) | 19.5* | -13.1 | -0.2 | -0.1 | 9.8 | -4.5
COc1ccccc1/C=C/CN1CCC(n2nccc2NC(=O)CCc2ccccc2)CC1 | 31.2 | -7.0 | 15.2* | -16.1 | 24.2* | 0.7
Cc1cc(=O)[nH]c(SCc2cccc(Br)c2)n1 | -43.2 | 3.1 | 0.7 | 2.6 | -4.5 | -0.2
N#Cc1ccc(NC(=O)Nc2ccc(Oc3ccc(NC(=O)Nc4ccc(C#N)cc4)cc3)cc2)cc1 | 3.9 | 1.5 | 13.6 | -1.8 | -2.9 | 1.0
CN(CCOc1ccc(Cl)cc1)C(=O)C1CCN(C(=O)c2ccc(Cl)cc2)CC1 | -13.3 | 0.5 | 3.8 | -5.6 | 3.6 | 0.0
Nc1cc(S(=O)(=O)N2CCOCC2)ccc1Oc1cccc(Br)c1 | 2.2 | 9.2 | 2.6 | -2.6 | 24.0* | 0.5
CCCC(O)(CCN1CCOCC1)c1ccc(Cl)cc1 (stereo unspecified) | 44.7* | -23.0 | 0.9 | 19.0 | -5.1 | -6.3
CC1CCN(CCCNC(=O)C2CCC(CNS(=O)(=O)c3ccccc3)CC2)CC1 (stereo unspecified) | -2.5 | 0.3 | -0.1 | 2.4 | -12.4 | -4.5
O=C(O)/C=C/C(=O)N1CCN(S(=O)(=O)c2cc(C(F)(F)F)ccc2Cl)CC1 | 5.2 | 4.0 | -0.6 | -7.2 | 3.8 | -0.6
Clc1ccc(-c2cn(-c3ccccc3)c3[n+]2CCS3)cc1 | 58.4* | -32.6 | 0.3 | 24.8 | -10.5 | -13.2
CCOC(=O)N1CCN(C(=O)c2ccc3c(=O)n(CCc4ccccc4)c(=O)[nH]c3c2)CC1 | 48.9* | -18.9 | 0.8 | 14.0 | -5.3 | -2.0
Cc1ccc(COc2ccsc2C(=O)O)cc1 | -9.0 | 12.6 | 15.1* | 17.7 | 0.3 | -7.0
CCOC(=O)N1CCN(c2c(-c3ccc(C(C)C)cc3)c(=O)c2=O)CC1 | 5.5 | 4.8 | -0.9 | -7.3 | 26.2* | -1.3
CCOC(=O)C1CCCN(C(=O)CNC(=O)c2nn(-c3ccc(OC)c(Cl)c3)c(=O)c3ccccc23)C1 (stereo unspecified) | 21.9 | -14.4 | 4.7 | 2.0 | 0.3 | 18.1*
CCC1CCCCN1CCCNC(=O)CC1Oc2ccccc2NC1=O (stereo unspecified) | 16.7 | -8.5 | -0.2 | -0.1 | 3.4 | -13.1
CCOC(=O)c1c(-c2ccc(OC)cc2)csc1/N=C/C1=C(O)CCCC1=O | 7.3 | -2.5 | 6.2 | 17.9 | -8.4 | 3.2
CCOC(=O)C1CCN(C(=O)COc2ccc(Cl)cc2Cl)CC1 | 16.8 | -7.2 | 0.7 | -7.9 | 24.2* | -2.1
O=C(OCn1nnc2ccccc2c1=O)c1ccc(S(=O)(=O)N2CCOCC2)cc1 | -3.6 | 4.9 | 1.9 | 16.8 | -7.8 | -3.6
SMILES | M1 antag | M1 PAM | CHO-K1 Ca ag | M1 PAM parental | CHO-K1 Ca antag | M1 ag
C#CCN(C)CC/C=C1\c2ccccc2CSc2ccccc21 | 78.5* | -20.1 | -0.5 | 7.3 | -14.1 | -5.9
CC1(C(=O)Nc2cccc3cccnc23)CCN1Cc1csc2ccccc12 (stereo unspecified) | -6.5 | -0.4 | 1.2 | 50.6* | -35.6 | -2.9
O=C(Nc1cccc(S(=O)(=O)NC2=NCCC2)c1)c1cn(-c2ccccc2)nc1-c1ccc(F)cc1 | 16.6 | 1.4 | 5.1 | 12.5 | -12.7 | -4.8
O=C(NCCCN1CCOCC1)c1ccc2c(c1)N(Cc1cccc(Cl)c1)C(=O)c1ccccc1S2=O (stereo unspecified) | 10.1 | -6.6 | 1.4 | 21.6 | -2.9 | -4.3
CN(CCc1cn[nH]c1)Cc1nc(C(c2ccccc2)c2ccccc2)no1 | -3.2 | 6.2 | 0.7 | 17.8 | -5.8 | -13.8
CC1CCCCN1C(=O)COC(=O)c1cc(-c2cccs2)nn1-c1ccccc1 (stereo unspecified) | 45.1* | -25.7 | 1.2 | 13.6 | -12.1 | -7.0
COC(=O)C1=NN(C(=O)c2cccc(Br)c2)C(O)(c2ccc(Cl)cc2)C1 (stereo unspecified) | 4.4 | -11.0 | 9.6 | 3.1 | 5.5 | 41.6*
Nn1cnc2c(ncn2C2OC(CO)C(O)C2O)c1=O (stereo unspecified) | -3.5 | 0.3 | 0.2 | 19.9 | -7.5 | -2.4
CCOC(=O)N1CCC(NC(=O)c2cccc3c2C(=O)N(CCOC)C3)CC1 | 9.3 | -9.6 | 0.4 | -1.3 | -0.6 | -4.1
Nc1c(C(=O)NCc2ccc3c(c2)OCO3)nnn1CC(=O)Nc1ccc(Br)cc1 | 2.7 | 1.1 | 1.1 | 11.2 | -1.9 | -2.0
Cc1c(C(=O)NCCC2=CCCCC2)oc2ccc(S(=O)(=O)N3CCOCC3)cc12 | 42.3* | -13.6 | 6.0 | 11.1 | 9.7 | 3.0
Cc1ccc(NS(=O)(=O)c2c(C)[nH]c(C)c2C(=O)N2CCCCC2)c(Br)c1 | -3.9 | 2.8 | 0.0 | 6.3 | -5.7 | -1.5
N#CC(C#N)=C1NC(N)=C(C#N)C(c2ccccc2)=C1C#N | 4.8 | 1.4 | -0.4 | 1.1 | 0.3 | 0.1
CCOC(=O)c1ccc(NC(=S)N2CCC(C(N)=O)CC2)cc1 | 8.3 | -10.0 | 0.9 | 18.3 | -6.7 | -10.3
CC(=O)NN1C(=O)/C(=C/c2ccc(Br)o2)SC1=S | -3.2 | 21.1* | 0.7 | 9.4 | -8.8 | -2.5
